Laboratory results reported in the supplement of paper PMC10849652.
About 8,800 targets were measured; listed, in parts, are those with a hit and a random draw of the rest. About 0.5% of all pairs of compound and target were hits.

Tests used:
Assay in all cases: log2 fold change, soluble protein after heating vs DMSO (PISA); higher = thermal stabilisation; K562 lysate, 10 uM; active = over 0.2 and 3.5 SD of the protein, either way, in both replicates (recomputed)
erlotinib = compound: C#Cc1cccc(Nc2ncnc3cc(OCCOC)c(OCCOC)cc23)c1 [erlotinib]
Outline: (§1)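 Following dounce homogenisation of K562 pellets in PBS pH 7.4 with 1 mM MgCl2, crude extract at 1 mg/mL protein was incubated for 30 min with 10 μM compound. Aliquots were then heated for 3 min over 48°C-58°C and pooled, NP-40 was added to 0.5% at 4°C, and soluble protein was recovered as the supernatant at 21,000xg for 90 min. Channel-sum-equalised TMTpro 16plex LC-MS/MS quantified this protein. Each value, from duplicates, is a log-two fold change in thermal stability relative to solvent controls.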

[1] = compound: C/C(=N\NC(=O)C1=CC(=CC=C1)S(=O)(=O)N2CCOCC2)/C3=C(C=CC(=C3)Cl)O
Outline: as §1

[2] = compound: C1=CC(=CC=C1C2=NC3=C(N2)C=C(C=C3)C(=O)N)OC4=CC=C(C=C4)Cl
Outline: as §1

[3] = compound: C1=CC2=C(C=CC(=C2)/C=C\3/C(=O)NC(=NCC4=CC=CS4)S3)N=C1
Outline: as §1

[4] = compound: C1=CC2=NC=CN=C2C=C1/C=C/3\C(=O)NC(=O)S3
Outline: as §1

[5] = compound: C1=CC=C(C=C1)C2=NC(=C(N2)C3=CC=NC=C3)C4=CC(=C(C=C4)Cl)O
Outline: as §1

[6] = compound: C1=CC=C2C(=C1)C3=NNC4=CC=CC(=C43)C2=O
Outline: as §1

[7] = compound: C1CCN(C1)C(=O)NC2=CC=CC(=C2)NC3=NC=C(C(=N3)NCCC4=CN=CN4)Br
Outline: as §1

[8] = compound: C1CN(CCC1(CC2=CC=C(C=C2)Cl)N)C3=NC=NC4=C3C=CN4
Outline: as §1

IRAK-1-4 Inhibitor I = compound: C1COCCN1CCN2C3=CC=CC=C3N=C2NC(=O)C4=CC(=CC=C4)[N+](=O)[O-] [IRAK-1-4 Inhibitor I]
Outline: as §1

Measured: log2 fold change

PIGO (UniProt Q8TEQ8)
Sequence of UniProt Q8TEQ8 (Q8TEQ8 whole entry, looked up): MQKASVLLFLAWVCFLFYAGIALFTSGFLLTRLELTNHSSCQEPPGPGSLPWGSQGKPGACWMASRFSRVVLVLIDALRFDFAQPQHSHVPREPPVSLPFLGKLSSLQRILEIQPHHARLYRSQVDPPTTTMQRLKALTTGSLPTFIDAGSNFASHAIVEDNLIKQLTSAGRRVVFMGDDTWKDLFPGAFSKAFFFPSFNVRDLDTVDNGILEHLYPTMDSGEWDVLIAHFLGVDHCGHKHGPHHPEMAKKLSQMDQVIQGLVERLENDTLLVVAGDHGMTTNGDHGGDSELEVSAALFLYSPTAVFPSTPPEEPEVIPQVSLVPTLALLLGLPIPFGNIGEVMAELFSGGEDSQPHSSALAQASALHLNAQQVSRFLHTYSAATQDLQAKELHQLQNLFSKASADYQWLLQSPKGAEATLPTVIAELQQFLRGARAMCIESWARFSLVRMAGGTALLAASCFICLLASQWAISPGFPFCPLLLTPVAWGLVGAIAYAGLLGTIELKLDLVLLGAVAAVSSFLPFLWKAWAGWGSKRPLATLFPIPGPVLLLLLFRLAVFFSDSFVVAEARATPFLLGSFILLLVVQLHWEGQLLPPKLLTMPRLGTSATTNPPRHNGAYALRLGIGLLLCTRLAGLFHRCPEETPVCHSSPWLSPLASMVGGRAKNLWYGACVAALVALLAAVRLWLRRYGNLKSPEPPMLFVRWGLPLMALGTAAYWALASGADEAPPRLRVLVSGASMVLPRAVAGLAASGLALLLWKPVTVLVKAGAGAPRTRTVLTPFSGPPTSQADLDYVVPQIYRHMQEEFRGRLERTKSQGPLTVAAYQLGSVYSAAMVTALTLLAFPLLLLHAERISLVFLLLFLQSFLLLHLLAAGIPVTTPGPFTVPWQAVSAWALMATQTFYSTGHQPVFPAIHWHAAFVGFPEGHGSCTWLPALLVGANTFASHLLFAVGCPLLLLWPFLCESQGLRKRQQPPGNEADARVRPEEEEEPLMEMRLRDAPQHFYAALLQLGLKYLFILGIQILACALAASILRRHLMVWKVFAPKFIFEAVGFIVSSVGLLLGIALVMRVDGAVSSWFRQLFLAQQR
inactive: erlotinib 0.179 | [1] -0.423 | [2] -0.266 | [3] 0.242 | [4] 0.132 | [5] 0.001 | [6] -0.285 | [7] -0.001 | [8] 0.117 | IRAK-1-4 Inhibitor I 0.114

PFN1 (UniProt P07737)
inactive: erlotinib -0.022 | [1] -0.017 | [2] 0.01 | [3] 0.019 | [4] -0.007 | [5] -0.006 | [6] 0.015 | [7] -0.002 | [8] 0.01 | IRAK-1-4 Inhibitor I -0.007

PSMB9 (UniProt P28065)
Sequence of UniProt P28065 (P28065 whole entry, looked up): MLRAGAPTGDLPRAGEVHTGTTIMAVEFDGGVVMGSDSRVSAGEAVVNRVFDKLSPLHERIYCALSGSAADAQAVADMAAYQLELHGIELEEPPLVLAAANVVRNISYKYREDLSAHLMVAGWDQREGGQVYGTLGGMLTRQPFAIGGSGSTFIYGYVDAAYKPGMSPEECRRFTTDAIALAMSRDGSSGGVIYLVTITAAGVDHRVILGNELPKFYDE
inactive: erlotinib 0.02 | [1] -0.112 | [2] 0.008 | [3] -0.062 | [4] -0.08 | [5] -0.061 | [6] 0.033 | [7] -0.084 | [8] 0.084 | IRAK-1-4 Inhibitor I -0.048

PFKFB4 (UniProt Q16877)
inactive: erlotinib 0.02 | [1] 0.044 | [2] 0.041 | [3] -0.024 | [4] -0.031 | [5] 0.096 | [6] -0.083 | [7] -0.003 | [8] 0.067 | IRAK-1-4 Inhibitor I -0.023

PIR (UniProt O00625)
Sequence of UniProt O00625 (O00625 whole entry, looked up): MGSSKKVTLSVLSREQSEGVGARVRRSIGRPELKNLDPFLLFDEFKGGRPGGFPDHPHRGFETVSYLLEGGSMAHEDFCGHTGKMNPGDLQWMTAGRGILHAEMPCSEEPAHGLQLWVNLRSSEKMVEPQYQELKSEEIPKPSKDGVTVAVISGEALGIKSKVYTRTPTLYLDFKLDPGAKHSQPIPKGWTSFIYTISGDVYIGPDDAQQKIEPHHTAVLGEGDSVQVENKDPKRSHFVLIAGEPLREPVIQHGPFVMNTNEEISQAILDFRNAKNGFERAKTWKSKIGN
inactive: erlotinib 0.017 | [1] -0.212 | [2] 0.01 | [3] 0.034 | [4] -0.034 | [5] 0.006 | [6] 0.151 | [7] 0.014 | [8] 0.027 | IRAK-1-4 Inhibitor I -0.02

PTMA (UniProt P06454)
inactive: erlotinib -0.002 | [1] 0.062 | [2] 0.067 | [3] -0.013 | [4] -0.002 | [5] 0.01 | [6] -0.017 | [7] -0.009 | [8] -0.017 | IRAK-1-4 Inhibitor I -0.037

PTPN2 (UniProt P17706)
Sequence of UniProt P17706 (P17706 whole entry, looked up): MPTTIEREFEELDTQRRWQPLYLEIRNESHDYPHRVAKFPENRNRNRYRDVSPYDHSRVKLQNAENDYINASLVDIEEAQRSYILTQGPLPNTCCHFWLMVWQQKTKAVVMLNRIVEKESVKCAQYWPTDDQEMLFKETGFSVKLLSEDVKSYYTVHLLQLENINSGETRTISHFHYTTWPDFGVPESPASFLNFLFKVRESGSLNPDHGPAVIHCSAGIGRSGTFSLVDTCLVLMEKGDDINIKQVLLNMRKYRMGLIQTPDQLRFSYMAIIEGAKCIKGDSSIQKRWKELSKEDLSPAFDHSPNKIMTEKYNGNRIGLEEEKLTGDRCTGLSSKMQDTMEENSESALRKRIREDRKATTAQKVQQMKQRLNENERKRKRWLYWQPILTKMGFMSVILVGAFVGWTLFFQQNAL
inactive: erlotinib 0.028 | [1] 0.119 | [2] -0.005 | [3] 0.006 | [4] 0.019 | [5] -0.045 | [6] -0.033 | [7] 0 | [8] 0.046 | IRAK-1-4 Inhibitor I -0.017

PSTPIP2 (UniProt Q9H939)
Sequence of UniProt Q9H939 (Q9H939 whole entry, looked up): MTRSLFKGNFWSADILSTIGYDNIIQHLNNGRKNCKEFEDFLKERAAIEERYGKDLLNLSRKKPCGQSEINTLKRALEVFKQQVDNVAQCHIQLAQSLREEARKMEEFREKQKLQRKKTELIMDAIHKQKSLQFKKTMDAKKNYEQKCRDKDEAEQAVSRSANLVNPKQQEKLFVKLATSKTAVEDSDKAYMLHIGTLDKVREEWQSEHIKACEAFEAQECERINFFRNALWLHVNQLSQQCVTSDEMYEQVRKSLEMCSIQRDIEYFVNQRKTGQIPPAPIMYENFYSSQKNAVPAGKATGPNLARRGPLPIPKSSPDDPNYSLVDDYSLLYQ
inactive: erlotinib 0.002 | [1] 0.05 | [2] -0.028 | [3] 0.055 | [4] -0.031 | [5] -0.003 | [6] -0.122 | [7] 0.01 | [8] 0.005 | IRAK-1-4 Inhibitor I 0.009

PHACTR4 isoform 2 (UniProt Q8IZ21)
inactive: erlotinib 0.003 | [1] -0.02 | [2] 0.012 | [3] -0.004 | [4] -0.021 | [5] 0.021 | [6] 0.013 | [7] -0.017 | [8] 0.052 | IRAK-1-4 Inhibitor I 0.011

PIK3CB (UniProt P42338)
inactive: erlotinib -0.024 | [1] -0.014 | [2] -0.045 | [3] 0.159 | [4] 0.412 | [5] 0.019 | [6] 0.095 | [7] 0.002 | [8] 0.052 | IRAK-1-4 Inhibitor I 0.037

PEF1 (UniProt Q9UBV8)
inactive: erlotinib -0.01 | [1] 0.012 | [2] -0.014 | [3] -0.001 | [4] -0.039 | [5] -0.012 | [6] -0.021 | [7] -0.016 | [8] 0.056 | IRAK-1-4 Inhibitor I 0.025

PWP2 (UniProt Q15269)
inactive: erlotinib 0.051 | [1] -0.076 | [2] -0.036 | [3] 0.02 | [4] 0.015 | [5] -0.012 | [6] -0.013 | [7] 0.018 | [8] 0.04 | IRAK-1-4 Inhibitor I -0.027

PDPK1 (UniProt O15530)
inactive: erlotinib -0.066 | [1] -0.007 | [2] -0.081 | [3] -0.047 | [4] -0.055 | [5] 0.005 | [6] 0.298 | [8] 0.019 | IRAK-1-4 Inhibitor I 0.018
active: [7] 0.552

PCLAF (UniProt Q15004)
Sequence of UniProt Q15004 (Q15004 whole entry, looked up): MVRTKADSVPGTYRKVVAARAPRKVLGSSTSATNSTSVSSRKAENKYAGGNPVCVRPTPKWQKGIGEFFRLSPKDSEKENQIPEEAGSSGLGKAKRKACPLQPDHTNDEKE
inactive: erlotinib 0 | [1] -0.026 | [2] 0.057 | [3] -0.006 | [4] -0.059 | [5] -0.015 | [6] 0.012 | [7] 0.037 | [8] -0.052 | IRAK-1-4 Inhibitor I 0.016

PI4KA (UniProt P42356)
inactive: erlotinib 0.018 | [1] -0.014 | [2] -0.055 | [3] 0.035 | [4] 0.075 | [5] -0.028 | [6] -0.027 | [7] -0.021 | [8] 0.02 | IRAK-1-4 Inhibitor I -0.003

PRKAR2B (UniProt P31323)
Sequence of UniProt P31323 (P31323 whole entry, looked up): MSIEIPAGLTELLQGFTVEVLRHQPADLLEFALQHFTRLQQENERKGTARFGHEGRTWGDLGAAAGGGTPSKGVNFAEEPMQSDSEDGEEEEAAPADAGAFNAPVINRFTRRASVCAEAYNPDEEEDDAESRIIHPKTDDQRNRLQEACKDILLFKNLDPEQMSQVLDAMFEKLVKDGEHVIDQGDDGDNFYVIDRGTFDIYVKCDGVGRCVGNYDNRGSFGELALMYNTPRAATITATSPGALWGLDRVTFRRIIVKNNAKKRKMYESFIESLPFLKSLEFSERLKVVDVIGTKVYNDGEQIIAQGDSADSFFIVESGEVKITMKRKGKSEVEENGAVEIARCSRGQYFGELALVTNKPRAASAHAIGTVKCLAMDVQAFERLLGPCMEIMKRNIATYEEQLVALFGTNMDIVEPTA
inactive: erlotinib 0 | [1] 0.066 | [2] -0.022 | [3] -0.025 | [4] 0.018 | [5] -0.03 | [6] -0.116 | [7] -0.16 | [8] -0.131 | IRAK-1-4 Inhibitor I -0.016

POLB (UniProt P06746)
inactive: erlotinib 0.012 | [1] 0.009 | [2] 0.075 | [3] 0.069 | [4] -0.022 | [5] 0.019 | [6] -0.061 | [7] -0.019 | [8] 0.026 | IRAK-1-4 Inhibitor I -0.062

POLD3 (UniProt Q15054)
Sequence of UniProt Q15054 (Q15054 whole entry, looked up): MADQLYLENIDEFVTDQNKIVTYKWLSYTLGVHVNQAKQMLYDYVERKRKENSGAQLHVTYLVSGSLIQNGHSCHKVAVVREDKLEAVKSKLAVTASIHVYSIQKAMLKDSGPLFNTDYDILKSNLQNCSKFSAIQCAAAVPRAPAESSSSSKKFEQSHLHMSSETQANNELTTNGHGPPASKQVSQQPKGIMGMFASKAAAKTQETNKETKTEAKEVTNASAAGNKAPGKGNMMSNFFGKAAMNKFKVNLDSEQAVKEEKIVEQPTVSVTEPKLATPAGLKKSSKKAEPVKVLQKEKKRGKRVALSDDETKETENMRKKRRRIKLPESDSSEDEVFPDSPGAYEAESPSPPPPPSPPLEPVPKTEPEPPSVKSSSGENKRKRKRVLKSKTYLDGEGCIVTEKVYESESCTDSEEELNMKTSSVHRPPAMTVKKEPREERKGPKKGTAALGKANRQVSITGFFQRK
inactive: erlotinib 0.015 | [1] 0.002 | [2] -0.006 | [3] -0.003 | [4] -0.048 | [5] 0.01 | [6] -0.048 | [7] -0.058 | [8] -0.012 | IRAK-1-4 Inhibitor I -0.035

PRPF6 (UniProt O94906)
inactive: erlotinib 0.018 | [1] 0.038 | [2] -0.003 | [3] -0.035 | [4] 0.001 | [5] 0.037 | [6] -0.018 | [7] -0.056 | [8] -0.032 | IRAK-1-4 Inhibitor I -0.046

PTGS1 isoform 6 (UniProt P23219)
Sequence of UniProt P23219 (P23219 whole entry, looked up): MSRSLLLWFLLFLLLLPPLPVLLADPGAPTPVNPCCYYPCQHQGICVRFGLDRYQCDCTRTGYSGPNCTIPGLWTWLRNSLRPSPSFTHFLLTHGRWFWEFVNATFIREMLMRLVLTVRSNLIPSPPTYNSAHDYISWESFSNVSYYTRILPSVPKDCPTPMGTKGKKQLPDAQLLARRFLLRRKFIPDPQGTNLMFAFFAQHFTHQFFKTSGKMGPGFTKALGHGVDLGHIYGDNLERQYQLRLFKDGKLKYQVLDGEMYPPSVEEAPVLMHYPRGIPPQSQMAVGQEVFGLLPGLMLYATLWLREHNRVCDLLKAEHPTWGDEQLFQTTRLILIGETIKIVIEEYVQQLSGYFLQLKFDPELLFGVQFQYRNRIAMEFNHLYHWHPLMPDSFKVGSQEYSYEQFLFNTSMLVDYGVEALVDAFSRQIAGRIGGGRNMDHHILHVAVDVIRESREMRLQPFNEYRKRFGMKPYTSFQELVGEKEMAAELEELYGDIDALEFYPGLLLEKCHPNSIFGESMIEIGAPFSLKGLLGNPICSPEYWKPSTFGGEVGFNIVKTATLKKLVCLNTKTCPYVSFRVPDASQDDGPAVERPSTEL
inactive: erlotinib -0.044 | [1] 0.118 | [2] 0.033 | [3] -0.105 | [4] -0.005 | [5] 0.086 | [6] -0.03 | [7] 0.008 | [8] -0.025 | IRAK-1-4 Inhibitor I 0.061

PDE4DIP isoform 4 (UniProt Q5VU43)
inactive: erlotinib 0.002 | [1] -0.026 | [2] 0.017 | [3] 0.004 | [4] -0.004 | [5] 0 | [6] -0.111 | [7] -0.009 | [8] 0.055 | IRAK-1-4 Inhibitor I 0.024

PPP2R3C (UniProt Q969Q6)
Sequence of UniProt Q969Q6 (Q969Q6 whole entry, looked up): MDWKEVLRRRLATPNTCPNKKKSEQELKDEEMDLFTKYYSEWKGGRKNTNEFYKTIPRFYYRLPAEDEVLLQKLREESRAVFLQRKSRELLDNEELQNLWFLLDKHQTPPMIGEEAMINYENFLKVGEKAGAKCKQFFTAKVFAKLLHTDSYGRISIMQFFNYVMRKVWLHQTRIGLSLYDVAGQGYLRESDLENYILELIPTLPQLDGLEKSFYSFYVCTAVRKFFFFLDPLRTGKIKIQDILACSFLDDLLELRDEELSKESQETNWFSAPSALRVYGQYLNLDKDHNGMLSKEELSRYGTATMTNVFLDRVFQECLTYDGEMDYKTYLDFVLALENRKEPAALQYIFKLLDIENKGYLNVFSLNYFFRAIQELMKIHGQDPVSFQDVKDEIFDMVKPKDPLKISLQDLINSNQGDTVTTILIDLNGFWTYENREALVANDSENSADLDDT
inactive: erlotinib -0.061 | [1] -0.009 | [2] -0.126 | [3] -0.025 | [4] -0.019 | [5] 0.033 | [6] -0.032 | [7] -0.023 | [8] -0.035 | IRAK-1-4 Inhibitor I -0.018

PFDN2 (UniProt Q9UHV9)
Sequence of UniProt Q9UHV9 (Q9UHV9 whole entry, looked up): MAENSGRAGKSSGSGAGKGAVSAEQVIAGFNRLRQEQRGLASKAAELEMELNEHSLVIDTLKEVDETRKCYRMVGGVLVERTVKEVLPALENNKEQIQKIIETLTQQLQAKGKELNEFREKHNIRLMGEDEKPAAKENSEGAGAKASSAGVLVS
inactive: erlotinib -0.055 | [1] -0.003 | [2] -0.038 | [3] 0.006 | [4] 0 | [5] -0.027 | [6] 0.071 | [7] 0.043 | [8] -0.026 | IRAK-1-4 Inhibitor I -0.015

PTPN7 isoform 3 (UniProt P35236)
Sequence of UniProt P35236 (P35236 whole entry, looked up): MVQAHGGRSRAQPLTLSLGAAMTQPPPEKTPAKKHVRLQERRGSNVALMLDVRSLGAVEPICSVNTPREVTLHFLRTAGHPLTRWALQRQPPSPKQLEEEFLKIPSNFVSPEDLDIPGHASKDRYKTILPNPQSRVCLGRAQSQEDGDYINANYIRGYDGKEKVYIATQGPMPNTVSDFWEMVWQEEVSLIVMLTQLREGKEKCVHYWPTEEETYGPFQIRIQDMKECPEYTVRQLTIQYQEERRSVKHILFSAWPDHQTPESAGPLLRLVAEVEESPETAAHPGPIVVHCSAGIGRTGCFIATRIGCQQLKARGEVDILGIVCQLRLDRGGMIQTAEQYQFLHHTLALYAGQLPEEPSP
inactive: erlotinib 0.032 | [1] -0.002 | [2] -0.028 | [3] -0.06 | [4] -0.026 | [5] -0.008 | [6] -0.03 | [7] 0.009 | [8] 0.045 | IRAK-1-4 Inhibitor I 0.021

PCBP2 (UniProt H3BRU6)
inactive: erlotinib 0.094 | [1] -0.272 | [2] 0.166 | [3] 0.061 | [4] -0.057 | [5] -0.034 | [6] -0.15 | [7] -0.196 | [8] -0.096 | IRAK-1-4 Inhibitor I 0.009

QKI (UniProt Q96PU8)
inactive: erlotinib -0.023 | [1] -0.018 | [2] -0.001 | [3] -0.005 | [4] 0.012 | [5] -0.029 | [6] 0.012 | [7] 0.005 | [8] -0.034 | IRAK-1-4 Inhibitor I 0.027

PLK1 (UniProt P53350)
inactive: erlotinib 0.006 | [1] -0.032 | [2] -0.013 | [3] 0.077 | [4] -0.092 | [5] 0 | [6] -0.147 | [7] -0.069 | [8] 0.143 | IRAK-1-4 Inhibitor I -0.141
